Data taken from PubChem BioAssay (NCI).
This is part of a sample that, as a whole, favours compounds with a hit. Of some 83,000 tested, about 20% had one in any assay.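 Each cell line was grown in a 96-well plate and treated with one concentration of compound for 48 hours. Values below 10 were considered active.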 Values without a mark were called inactive. Active and inactive are the calls of the source.

Tests used:
Assay in all cases: NCI-60 one-dose screen, 48 h (100 = growth as untreated, 0 = no growth, -100 = all killed)
SR leukemia = settings: 10 µM unless noted
RPMI-8226 leukemia = settings: 10 µM unless noted
OVCAR-8 ovarian = settings: 10 µM unless noted
OVCAR-5 ovarian = settings: 10 µM unless noted
OVCAR-4 ovarian = settings: 10 µM
SK-OV-3 ovarian = settings: 10 µM unless noted
HS 578T breast = settings: 10 µM unless noted
NCI/ADR-RES ovarian = settings: 10 µM unless noted
IGROV1 ovarian = settings: 10 µM unless noted
OVCAR-3 ovarian = settings: 10 µM unless noted

SMILES	growth (SR leukemia)	growth (RPMI-8226 leukemia)	growth (OVCAR-8 ovarian)	growth (OVCAR-5 ovarian)	growth (OVCAR-4 ovarian)	growth (SK-OV-3 ovarian)	growth (HS 578T breast)	growth (NCI/ADR-RES ovarian)	growth (IGROV1 ovarian)	growth (OVCAR-3 ovarian)
O=C(C[n+]1ccn(CC(OCc2ccc(Cl)cc2Cl)c2ccc(Cl)cc2Cl)c1)c1ccc(F)cc1 (stereo unspecified)	-52.9% (active)	-46.3% (active)	-90.5% (active)	-93.4% (active)	-96.2% (active)	26.3%	-57.1% (active)	103%	–	–
Cn1cc(-c2noc(C(=O)c3cn(C)c4ncc(Br)cc34)n2)c2ccccc21	95.6%	84.6%	101%	90.2%	100%	–	99.7%	106%	87.8%	106%
CCOC(=O)c1nn(C2CCCCO2)c2ccc(NC(=O)CN3CCOCC3)cc12 (stereo unspecified)	112%	109%	99.6%	102%	102%	–	99.3%	104%	102%	107%
O=C(Nc1ccc(CN2CCOCC2)c(C(F)(F)F)c1)c1nc2ccc3[nH]ncc3c2c2c1CCCC2	95.8%	83.3%	93.5%	104%	91%	–	95.7%	96.3%	95.8%	102%
CCN1CCN(CC(=O)Nc2nc3ccc(NCc4ccc(Cl)cc4)cc3s2)CC1	15.8%	39.6%	78%	74.6%	80.4%	–	70.5%	82.6%	70.9%	62.1%
C#C[C@]1(O)CC[C@H]2[C@@H]3CC=C4c5nc(Nc6ncccn6)sc5CC[C@]4(C)[C@H]3CC[C@@]21C	17.8%	-12.3% (active)	77%	86%	67.9%	–	1.8% (active)	75.4%	70.8%	65.3%
C[C@@H]1C[C@H]2C(=O)O[C@@H](C)[C@H](NC(=O)[C@H](Cc3cc(F)cc(F)c3)NC(=O)Nc3ccc(Cl)cc3F)C(=O)N3C[C@H](O)C[C@H]3C(=O)N3CCN(C)C[C@H]3C(=O)N[C@@H](C)C(=O)N2C1	40.3%	20.4%	39.1%	41.9%	16.4%	–	37.9%	105%	51.3%	20.4%
CC1(C)OC2[C@@H](CNC(=O)NC(=O)NC(=O)CI)O[C@@H](n3cnc4c(NC(=O)Nc5ccccc5)ncnc43)[C@H]2O1 (stereo partly specified)	-50.8% (active)	64.2%	75.9%	93%	73.5%	–	98.7%	84.6%	15.5%	-32.6% (active)
NC1=NC(=O)NC1(c1ccccc1)c1ccccc1	97.9%	94.3%	97.7%	83.2%	105%	92.7%	98.3%	106%	–	–
COc1ccc(C2CC(c3ccc4ccccc4c3)=NN2c2nc(O)c(C3=c4cc(OC)ccc4=NC3=O)s2)cc1 (stereo unspecified)	-30.5% (active)	1.78% (active)	-34.6% (active)	0.651% (active)	-45.8% (active)	–	-7.14% (active)	57%	-18.5% (active)	-55.5% (active)
Cc1cc(N2CCCCCC2)nc(N2CCN(CC(=O)Nc3ccc4c(ccn4Cc4ccccc4)c3)CC2)n1	23.4%	43.9%	32.5%	74.4%	46.1%	–	47.2%	37.6%	49.9%	55.4%
C[n+]1c2ccccc2nc2c(N)cc(N)cc21	38.3%	80.2%	41.6%	101%	72.5%	–	55.5%	92.9%	70.1%	15.2%
Cc1c(Cn2cc(COc3ccc(Br)cc3)nn2)c(C)c(Cn2cc(COc3ccc(Br)cc3)nn2)c(C)c1Cn1cc(COc2ccc(Br)cc2)nn1	63.2%	97.9%	95.1%	96.8%	87.3%	–	96.8%	101%	90.7%	88.7%
Cc1ccc(S(=O)(=O)Oc2ccc(Br)cc2Br)cc1	22%	73.3%	95.1%	89.5%	72.4%	–	87.7%	62.3%	73.3%	86.9%
CCCCCCSc1ncnc2nc[nH]c12	85.2%	84.8%	95.5%	98.9%	88.4%	–	102%	91.3%	82.6%	103%
Cc1ccc(-c2cc(-c3ccc(C)cc3)nc(NCCNc3ccnc4cc(Cl)ccc34)n2)cc1	2.87% (active)	-22% (active)	-53.4% (active)	-34.9% (active)	-31.4% (active)	–	-46.7% (active)	-63.1% (active)	-66.2% (active)	-80.3% (active)
Cn1cc(-c2nnc(-c3cn(C)c4ncccc34)o2)c2ccccc21	19.1%	31.3%	49.8%	55.5%	36.5%	–	30.9%	11.9%	28%	-12% (active)
COc1c(C(C)=O)c(OCCCCOc2c(C(C)=O)c(OC)c3ccoc3c2OC)c(OC)c2occc12	72.7%	47.3%	45.3%	120%	59.2%	105%	93.9%	22.9%	–	–
CCCN1CC(c2ccc(OC)c(OC)c2)=C(c2cn(C(=O)OCC)c3ccccc23)C1=O	25.3%	63.8%	71.5%	83.1%	62.3%	–	48.1%	29.5%	40.2%	2% (active)
O=C(O)c1ccccc1C(F)(F)F	92.4%	59%	105%	97.2%	101%	93.1%	89.7%	80.8%	–	–
C#C[C@]1(O)CC[C@H]2[C@@H]3CC=C4c5nc(N)sc5CC[C@]4(C)[C@H]3CC[C@@]21C	23.6%	-7.97% (active)	85.3%	88.5%	63.4%	–	6.1% (active)	62.1%	71.8%	47.2%
Clc1ccc2nc(-c3ccc(-c4ccc(/C=N/NC5=NCCN5)cc4)s3)cn2c1	8.33% (active)	53.5%	102%	107%	87.1%	–	92.6%	99.3%	94.6%	109%
CCc1ccc(-c2ccc(COc3ccc(CC4SC(=O)NC4=O)cc3)cc2)cc1 (stereo unspecified)	45.9%	57.5%	77.2%	91.2%	58.6%	–	80.9%	65.1%	63.8%	73.6%
Cc1ccc(NC(=O)N[C@@H](Cc2cc(F)cc(F)c2)C(=O)N[C@@H]2C(=O)N3CCC[C@H]3C(=O)N3CCOC[C@H]3C(=O)N[C@@H](C)C(=O)N3C[C@H](C)C[C@H]3C(=O)O[C@H]2C)cc1	32%	23%	19.8%	38%	12.8%	–	41.9%	91.5%	47.2%	18.9%
C#C[C@]1(O)CC[C@H]2[C@@H]3CC=C4c5nc(Nc6ccccc6[N+](=O)[O-])sc5CC[C@]4(C)[C@H]3CC[C@@]21C	30.2%	1.11% (active)	85.7%	70.4%	84.9%	–	–	75.8%	67.2%	65.8%
CCOC(=O)c1nn(C2CCCCO2)c2ccc(NC(=O)CSc3nc4ccccc4c(=O)[nH]3)cc12 (stereo unspecified)	113%	101%	98.1%	115%	100%	–	51.6%	107%	101%	106%
CNC(=O)c1cc(Oc2cccc3nc(NC(=O)Nc4cc(C(F)(F)F)cc(C(F)(F)F)c4)ccc23)ccn1	47.9%	41.1%	37.2%	33.3%	-38.2% (active)	–	22.2%	49.5%	51.4%	–
CC[C@@](C)(NC(=O)[C@H](C)NC(=O)CCNC(=O)C(C)(C)NC(=O)[C@H](C)NC(=O)[C@@H]1CCCN1C(=O)[C@@](C)(CC)NC(=O)[C@H](Cc1ccccc1)NC(=O)C1CCCN1C(=O)C(C)(C)NC(=O)C1CCCN1C(=O)C(C)(C)NC(C)=O)C(=O)NCCC(=O)N[C@@H](CC(C)C)C(=O)NC(C)(C)C(=O)NCCC(=O)N[C@@H](CC(C)C)C(=O)NC(C)(C)C(=O)NC(C)(C)C(=O)N[C@@H](CC(C)C)C(=O)NCCC(=O)NCO (stereo partly specified)	-50.9% (active)	-55.5% (active)	-82% (active)	-87.6% (active)	-96.5% (active)	–	-60.6% (active)	-93.3% (active)	-71.9% (active)	-100% (active)
